Test results from PubChem BioAssay (NCI).
Compounds without any hit were thinned out: in the full panel of roughly 79,000, 15% have a hit. Active and inactive are the calls of the source. Rule as the data show it: active = growth inhibition above about 70%; inactive = the rest.

Legend:
[1] = NCI Yeast Anticancer Drug Screen. Data for the rad50 strain (AID 155);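 also: 0% = growth of vehicle-only cultures of the same strain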; conditions: S. cerevisiae rad50 strain growth inhibition; at 50.0 µM; stronger effect = higher value
In short: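 Genetically altered yeast (DNA repair pathway); compound treatment; growth inhibition vs vehicle ctrl.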

[2] = NCI Yeast Anticancer Drug Screen. Data for the mec2-1 strain (AID 157); conditions: S. cerevisiae mec2-1 strain, at 50.0 µM, stronger effect = higher value
In short: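 Using mec2-1 yeast: add compound, measure growth, express inhibition versus vehicle-treated cultures.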

[3] = NCI Yeast Anticancer Drug Screen. Data for the sgs1 mgt1 strain (AID 161);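 also: 0% = growth of cultures given vehicle only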; conditions: S. cerevisiae sgs1 mgt1 strain, at 50.0 µM, stronger effect = higher value
In short: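 Growth of a repair-deficient yeast mutant was monitored after compound treatment and expressed as inhibition relative to vehicle-treated cultures.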

[4] = NCI Yeast Anticancer Drug Screen. Data for the cln2 rad14 strain (AID 165);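 also: 0% = growth equal to vehicle treated cultures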; conditions: S. cerevisiae cln2 rad14 strain, at 50.0 µM, stronger effect = higher value
In short: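 Yeast strain cln2 rad14, bearing defects in cell cycle control and DNA repair, serves as the test system; values reflect growth inhibition compared with vehicle.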

[5] = NCI Yeast Anticancer Drug Screen. Data for the bub3 strain (AID 167); conditions: S. cerevisiae bub3 mutant strain, at 50.0 µM, stronger effect = higher value
In short: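 Yeast carrying a defined mutation is treated with each compound, and growth is compared with that of vehicle-exposed cells to give inhibition.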

[6] = NCI Yeast Anticancer Drug Screen. Data for the mlh1 rad18 strain (AID 175); conditions: S. cerevisiae mlh1 rad18 strain growth inhibition; at 50.0 µM; stronger effect = higher value
In short: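 Steps: expose repair-defective yeast to compound; measure growth; express inhibition against vehicle-treated controls.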

Measured: growth inhibition

Cc1ccc(S(=O)(=O)Oc2cccc(Br)c2)cc1
inactive: [1] 8.25% | [2] -1.25% | [3] 21.9% | [4] -17.4% | [5] -1.1% | [6] 7.55%

Cc1ccc(S(=O)(=O)OCCN(CCOS(=O)(=O)c2ccc(C)cc2)c2cccc(Cl)c2)cc1
inactive: [1] 14.1% | [2] 2.35% | [3] 4.65% | [4] 19% | [5] -4.45% | [6] 29.9%

CCCCC(/C=C\C(=O)O)CC (stereo unspecified)
inactive: [1] 29.7% | [2] -6.1% | [3] -11.8% | [4] 5.05% | [5] 5.75% | [6] 14.4%

Cc1ccccc1/C=C/C(=O)c1ccccc1
inactive: [1] 45.2% | [2] 24.6% | [3] 40.8% | [4] 1.8% | [5] 11.4% | [6] 20%

CC(C)(CO)NO
inactive: [1] -13.7% | [2] -6.9% | [3] 3.05% | [4] -0.4% | [5] -14.3% | [6] -5.7%

CN(C)CC1CCCC/C1=N\OC(=O)c1ccccc1 (stereo unspecified)
inactive: [1] -6.9% | [2] -13.8% | [3] 4.15% | [4] 6.25% | [5] 5.8% | [6] 8.1%

O=C1C=C(Oc2ccccc2)C(=O)C=C1Oc1ccccc1
inactive: [1] -8.15% | [2] -3.55% | [3] -27.1% | [4] -23.8% | [5] 14.3% | [6] -11.1%

Cc1ccc(S(=O)(=O)N/N=C2\CCC3CC3CC\C2=N/NS(=O)(=O)c2ccc(C)cc2)cc1 (stereo unspecified)
inactive: [1] -0.85% | [2] -4.4% | [3] 0.6% | [4] -9.1% | [5] -2.7% | [6] -5.75%

CCOC(=O)NC(S(=O)(=O)O)S(=O)(=O)O
inactive: [1] 0.6% | [2] 9.8% | [3] -25.1% | [4] -9.8% | [5] 16.1% | [6] 18.5%

COc1ccc(OC)c(CC(N)=O)c1
inactive: [1] -5.5% | [2] 4.6% | [3] -0.9% | [4] -23.8% | [5] 21.4% | [6] -8.85%

COc1cc2cc3c4cc(OC)c(OC)cc4cc[n+]3c(CCC(=O)O)c2cc1OC (tested in a mixture with another compound)
inactive: [1] 10.4% | [2] -2.75% | [3] -8.25% | [4] -4% | [5] 9.35% | [6] -0.1%

O=c1[nH]c(=O)n(C2OC(CF)C(O)C2O)cc1N1CCOCC1 (stereo unspecified)
inactive: [1] 16.9% | [2] 18% | [3] 18% | [4] 17.7% | [5] 19.5% | [6] 33%

O=C(/C=C\c1ccccc1)c1ccc(-c2cccc(-c3ccccc3)c2)cc1
inactive: [1] -8.55% | [2] 7.95% | [3] 7.5% | [4] -17.4% | [5] -3.15% | [6] -11.1%

CN1N=C2c3ccccc3OC(c3ccccc3)[C@H]2C1c1ccccc1 (stereo partly specified)
inactive: [1] -46.8% | [2] -47.2% | [3] -40.2% | [4] -3.8% | [5] -61.4% | [6] -41.7%

CC(C)(C(=Nc1ccc([N+](=O)[O-])cc1)N1CCOCC1)c1ccccc1
inactive: [1] 9% | [2] 6.7% | [3] 5.05% | [4] 34.6% | [5] 32.1% | [6] 22.6%

C[N+]1(C)C2CC(=O)CC1C1CC12 (stereo unspecified)
inactive: [1] -10.2% | [2] 7.4% | [3] 4.55% | [4] -2.15% | [5] 12.1% | [6] -16%

COc1cc2c(cc1OC)-c1c(C)c3ccc(OC)c(NCCO)c3c[n+]1CC2
inactive: [1] -43.2% | [2] -10% | [3] -29.7% | [4] -17% | [5] -0.4% | [6] -8.3%

CN(C)c1nc(N/N=C\C(O)C(O)C(O)C(O)CO)nc(N(C)C)n1 (stereo unspecified)
inactive: [1] -1.55% | [2] 2.45% | [3] -7.1% | [4] 1.15% | [5] 32.1% | [6] 9%

ClCC1CCC(CCl)CC1 (stereo unspecified)
inactive: [1] -31.6% | [2] -18.4% | [3] -15.2% | [4] -5.95% | [5] -21.7% | [6] -16.1%

c1ccc2cc(CCc3cc4ccccc4cn3)ncc2c1
inactive: [1] 10.2% | [2] 11.4% | [3] 7% | [4] -16.1% | [5] 24.4% | [6] 25.6%

O=C/C(=C(/Br)I)c1ccccc1
inactive: [1] 5.25% | [2] 2.85% | [3] 24.9% | [4] 8.7% | [5] 8.7% | [6] -27.1%

O=C1c2ccccc2CCC12OC2c1ccccn1 (stereo unspecified)
inactive: [1] 67.8% | [3] 55% | [4] -6%
active: [2] 78.5% | [5] 89.9% | [6] 84.2%

CCN(CC)CCN(C)c1ccccc1
inactive: [1] 9.85% | [2] 4.35% | [3] -2.05% | [4] -1.05% | [5] -0.1% | [6] 0.3%

CC1=CC(=O)/C(=C/N2CCNC2=S)C(=O)O1
inactive: [1] -24.6% | [2] -20.6% | [3] 1.3% | [4] 5.65% | [5] -31.3% | [6] 4.7%

CSC1NC(c2ccc(Cl)cc2)=C(C#N)C(=O)N1C1OCC(OC(C)=O)C(OC(C)=O)C1OC(C)=O (stereo unspecified)
inactive: [1] -10% | [2] -23.6% | [3] -24.2% | [4] -3.85% | [5] -8.6% | [6] -8.8%

Fc1ccc(N2C(c3ccccc3)=N[C@@H](N3CCOCC3)[C@@H]2N2CCOCC2)cc1
inactive: [1] 21.4% | [2] 11.2% | [3] 4.2% | [4] -19.9% | [5] -2.2% | [6] 20%

CCOc1ccc(N2CCN(C(=O)Nc3ccccc3OC)CC2)cc1
inactive: [1] -4.1% | [2] -6.2% | [3] -1.8% | [4] -47.5% | [5] 21.1% | [6] -3.95%

N#CC(C#N)=CNc1cccc(Cl)c1
inactive: [1] 34% | [2] 9.8% | [3] 29.2% | [4] 9.45% | [5] -1.05% | [6] 18.5%

CC(=O)Nc1c(Cl)cc(N)cc1Cl
inactive: [1] 9.35% | [2] -23.4% | [3] 2.3% | [4] 9.85% | [5] -16.4% | [6] 4.3%

COC(=O)C1(C)C=CC(=O)C2(C)C1C(O)C1OC3CC(c4ccoc4)C(C)=C3C1(C)C2CC(=O)O (stereo unspecified)
inactive: [1] 19.9% | [2] -7% | [3] 20.1% | [4] 12.4% | [5] 10.8% | [6] -21.3%

N#CC(CN1CCCCC1)c1ccccc1 (stereo unspecified)
inactive: [1] 5.4% | [2] 1.55% | [3] 5.2% | [4] -41.4% | [5] -8.75% | [6] 0.8%

O=C(N/N=C(\C1=Nc2ccc(Cl)cc2NC1O)C(O)/C=C/c1ccccc1)c1ccncc1 (stereo unspecified)
inactive: [1] 17.6% | [2] 3.95% | [3] -8.8% | [4] -20.7% | [5] -4% | [6] 7.7%

CC(C)(C)CC(C)(C)c1ccc(OCCOc2ccc(C(=O)Nc3ccc([N+](=O)[O-])cc3)cc2)cc1
inactive: [1] 49.9% | [2] -0.3% | [3] 42.5% | [4] 6% | [5] -5.65% | [6] 22.9%

O.O.[Cl][Pt+2][Cl].[NH-]CC1(C[NH-])CCCCC1
inactive: [1] 10.4% | [2] 5.7% | [3] 11.8% | [4] 18.5% | [5] 8.75% | [6] -30.1%

C/C=C/C=c1/[nH]c(=O)/c(=C\C)[nH]c1=O
inactive: [1] -6.85% | [2] -5.15% | [3] -10.6% | [4] -21.5% | [5] 0.95% | [6] -14.2%

NC(N)=NCCCC(O)C(=O)O (stereo unspecified)
inactive: [1] -10.6% | [2] -11.8% | [3] -6.85% | [4] -2.95% | [5] 2.25% | [6] 0.85%

CC(C)(C)OC(=O)N(CCCCNC(=O)c1ccccc1)CCCNC(=O)c1ccccc1
inactive: [1] 13.4% | [2] -8.5% | [3] -30% | [4] -26.5% | [5] -36.5% | [6] -64%

O=c1[nH]cc([N+](=O)[O-])c(=O)[nH]1
inactive: [1] 14.3% | [2] 13.1% | [3] 8.25% | [4] 14.7% | [5] 16.9% | [6] 11.2%

CCC(=O)N(C)c1ccccc1
inactive: [1] 22.4% | [2] 6.3% | [3] 0.75% | [4] 12.2% | [5] -0.35% | [6] -23.4%

CO/C(=N\N=C\c1cccc(C(F)(F)F)c1)c1ccncc1
inactive: [1] 27.3% | [2] 6.4% | [3] -2.2% | [4] -6.05% | [5] 5.1% | [6] 12.2%

C=C1N(c2cc(OC)c(OC)c(OC)c2)C(=O)OC12CCCCC2
inactive: [1] -4.05% | [2] 5.4% | [3] 0.2% | [4] 38.7% | [5] -0.3% | [6] 1.4%
